Laboratory results from PubChem BioAssay (Tox21).
Inconclusive results are not listed. Active and inactive are the calls of the source. Calls follow the shape of the dose curve; as a rule, active = well fitted cell-killing curve with a large enough effect in the repeat runs; inconclusive = weak or mixed curves, or effect the other way; inactive = no such curve, though single readings can be large or run the other way.

Assay: qHTS assay to identify small molecule agonists of the farnesoid-X-receptor (FXR) signaling pathway - cell viability counter screen (AID 743218); also: nearly all actives have a fitted effect of over 45% in size
Conditions: FXR-bla HEK293T viability, CellTiter-Glo luminescence, 16 h; series mostly up to 62.6 µM
From the text: U.S. Tox21 Program National Center for Advancing Translational Sciences [NCATS] NIH Chemical Genomics Center [NCGC] U.S. Environmental Protection Agency [EPA] National Institutes of Environmental Health Sciences [NIEHS] National Toxicology Program [NTP] U.S. Food and Drug Administration [FDA] Tox21 Assay Overview: The farnesoid-X-receptor (FXR), a nuclear hormone receptor, is highly expressed in liver, intestine, kidney and adrenal cortex. Natural ligands of FXR are the bile acids (Cholic acid, Chenodeoxy cholic acid etc). FXR is an important regulator of diverse metabolic pathways, including the bile acid homeostasis, lipid and glucose metabolisms. FXR regulates the expression of target genes by binding either as a monomer or as a heterodimer with the retinoid X receptor (RXR). Numerous studies have reported that FXR exerts protective function during cholestasis, diabetes, liver regeneration, and cancer. To identify compounds that activate FXR signaling, GeneBLAzer FXR-UAS-bla HEK 293T cell line (Invitrogen, Carlsbad, CA) containing a beta-lactamase reporter gene under the control of a UAS response element was used to screen the Tox21 10K compound library. The cytotoxicity of the Tox21 compound library against the FXR-bla cell line was tested in parallel by measuring the cell viability using CellTiter-Glo assay in the same wells.
Tox21 Assay Protocol Summary: FXR-bla cells were dispensed at 5000 cells/5uL/well in 1536-well black wall/clear bottom plates using a Multidrop Combi (Thermo Fisher Scientific, Waltham, MA) dispenser. After the assay plates were incubated at 37 C and 5% CO2 for 5 h, 23 nL of compounds dissolved in DMSO, positive controls or DMSO only was transferred to the assay plate by a Pintool station (Kalypsys, San Diego, CA). The assay plates were incubated at 37C for 16 h. After 1 uL of LiveBLAzerTM B/G FRET substrate was added using a Bioraptr Flying Reagent Dispenser (FRD) workstation (Beckman Coulter, Indianapolis, IN), the plates were incubated at room temperature for 2 h, and fluorescence intensity was measured by an Envision plate reader (PerkinElmer, Shelton, CT). For cell viability readout that measures cytotoxicity, 4uL/well of CellTiter-Glo reagent was added into the assay plates using a Bioraptr FRD. After 30 min incubation at room temperature, the luminescence intensity in the plates was measured using a ViewLux plate reader (PerkinElmer).
% is scaled to controls: 0 for no effect and ±100 for the full control effect.

| SMILES | outcome | viability change, negative = cytotoxic |
| --- | --- | --- |
| COc1ccc(NC(C)=O)cc1 | inactive |  |
| CC1(C)OC(=O)Nc2ccc(Br)cc21 | inactive |  |
| COC(=O)CCCC(=O)O | inactive |  |
| CSc1ccc(C=O)cc1 | inactive |  |
| O=c1[nH]c(=O)n([C@H]2O[C@H](CO)[C@@H](O)[C@@H]2O)cc1/C=C\Br | inactive |  |
| C=C(C)C(=O)OCCC(C)OC(=O)C(=C)C (stereo not given) | inactive |  |
| COC[C@H](c1ccc(C(F)(F)F)cc1)N1CCN(C2(C)CCN(C(=O)c3c(C)ncnc3C)CC2)C[C@H]1C | inactive |  |
| CC(C)(C)C(=O)/C=C/c1ccc(Cl)cc1 | inactive |  |
| OCc1ccccn1 | inactive |  |
| O=C(O)C1CCC1 | inactive |  |
| CCCCNc1ccccc1 | inactive |  |
| CCCCCCCCCCCCCCC | inactive |  |
| NCCN1CCNC1=O | inactive |  |
| CCN1CCN(c2cc3c(cc2F)c(=O)c(C(=O)O)cn3C2CC2)CC1 | inactive |  |
| CCCCCCCCCCCCCCCCCCOCC(O)CO (stereo not given) | inactive |  |
| Oc1ccc2c(c1)OC[C@@H](N1CCC(O)(c3ccc(F)cc3)CC1)[C@H]2O | inactive |  |
| Cc1ccc(Nc2ccc(O)c3c2C(=O)c2ccccc2C3=O)cc1 | inactive |  |
| CC(C)(C)CC(C)(C)N | inactive |  |
| OCC(CO)(CO)COCC(CO)(CO)CO | inactive |  |
| Cc1cc(C)cc(OCC2CNC(=O)O2)c1 (stereo not given) | inactive |  |

| SMILES | outcome | viability change, negative = cytotoxic |
| --- | --- | --- |
| CC1CCN(CCCC(=O)c2ccc(F)cc2)CC1 | inactive |  |
| NC(=S)Nc1cccc2ccccc12 |  | 18.3% [at 5.95 µM] (inactive) |
| CC(O)CN(CCCN(C)C)CCCN(C)C (stereo not given) | inactive |  |
| Cc1nc(-c2ccc(OCC(C)C)c(C#N)c2)sc1C(=O)O | inactive |  |
| C/C=C1\C(=O)C[C@H]2[C@@H]3CCC4=CC(=O)CC[C@]4(C)[C@H]3CC[C@]12C | inactive |  |
| C=CCSCC1Nc2cc(Cl)c(S(N)(=O)=O)cc2S(=O)(=O)N1 (stereo not given) | inactive |  |
| O=[N+]([O-])c1ccc(CCO)cc1 | inactive |  |
| CCOC(=O)[C@H](CCc1ccccc1)N[C@@H](C)C(=O)N1CCC[C@H]1C(=O)O | inactive |  |
| O=c1[nH]c2ccccc2c(=O)n1CCCl | inactive |  |
| COc1cc(C)cc(O)c1 | inactive |  |
| C#CC(O)CCCCC (stereo not given) | inactive |  |
| COCc1ccc(COC)cc1 | inactive |  |
| CSc1nc(NC2CC2)nc(NC(C)(C)C)n1 | inactive |  |
| CCc1cc(S(=O)(=O)O)c2cc(C(C)C)cccc1-2 | inactive |  |
| CC(C)CCCC(C)CCCC(C)CCCCC(C)CCCC(C)CCCC(C)C (stereo not given) | inactive |  |
| C=C(C)C1CC=C(C)C(O)C1 (stereo not given) | inactive |  |
| CCCCc1ccc(N)cc1 | inactive |  |
| Cc1cc(C)c(NC(=O)CN(CC(=O)O)CC(=O)O)c(C)c1Br | inactive |  |
| CCC(=O)Nc1cccc(N)c1 | inactive |  |
| OCC(O)[C@@H](O)[C@H](O)[C@H](O)CO[C@H]1O[C@H](CO)[C@@H](O)[C@H](O)[C@H]1O (stereo not given in full) | inactive |  |
